Bioassay records from PubChem BioAssay.
Many of the other results were omitted from the sample, so hits are more common in it than they were.
RBX1-CUL1 inh = inhibitors of human ROC1-CUL1 ubiquitin ligase activity; inhibition, % at 10 µM; P62877+Q13616; 140,000 compounds, 0.6% hits; in vitro K48 di-Ub FRET, acceptor:donor ratio, 45 min; AID 1347404; in the data active means inhibition above about 25%
Target sequence (P62877 whole entry, looked up): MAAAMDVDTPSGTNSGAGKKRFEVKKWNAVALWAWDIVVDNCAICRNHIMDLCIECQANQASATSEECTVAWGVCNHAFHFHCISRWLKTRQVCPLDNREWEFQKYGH
Target sequence (Q13616 whole entry, looked up): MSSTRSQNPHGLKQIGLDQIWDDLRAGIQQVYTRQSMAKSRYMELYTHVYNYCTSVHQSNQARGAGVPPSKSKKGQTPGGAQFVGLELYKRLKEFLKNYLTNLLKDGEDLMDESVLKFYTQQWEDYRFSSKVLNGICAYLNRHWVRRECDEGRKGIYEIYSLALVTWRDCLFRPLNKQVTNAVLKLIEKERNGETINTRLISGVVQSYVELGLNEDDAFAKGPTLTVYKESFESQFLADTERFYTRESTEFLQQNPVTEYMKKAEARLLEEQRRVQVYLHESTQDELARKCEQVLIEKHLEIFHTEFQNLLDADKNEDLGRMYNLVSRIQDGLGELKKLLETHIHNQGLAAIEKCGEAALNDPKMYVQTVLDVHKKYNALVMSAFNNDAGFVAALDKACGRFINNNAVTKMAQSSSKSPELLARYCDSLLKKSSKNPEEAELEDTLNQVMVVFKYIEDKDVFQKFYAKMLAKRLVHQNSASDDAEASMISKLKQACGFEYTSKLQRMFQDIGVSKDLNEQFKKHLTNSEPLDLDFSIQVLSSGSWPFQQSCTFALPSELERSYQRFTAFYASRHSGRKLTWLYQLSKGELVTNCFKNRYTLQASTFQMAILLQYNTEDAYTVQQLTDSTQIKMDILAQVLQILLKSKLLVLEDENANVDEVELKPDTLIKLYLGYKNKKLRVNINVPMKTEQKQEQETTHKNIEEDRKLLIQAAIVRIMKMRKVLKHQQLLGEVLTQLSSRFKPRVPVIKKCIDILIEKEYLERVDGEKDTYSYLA
Numbers stand for hits; i = inactive.

SMILES | RBX1-CUL1 inh
CCOC(=O)c1c(NC(=O)CN2CCn3c4c(c5cc(C6CCCCC6)ccc53)CCCC42)sc2c1CCCC2=O (stereo unspecified) | i
C=CCN1C(C(=O)c2ccccc2)=C(OC(=O)Cc2ccccc2)c2ccccc2S1(=O)=O | i
Cc1cccc(-n2nc3ccc4nonc4c3n2)c1C | i
S=C(c1cn(CCOc2ccccc2)c2ccccc12)N1CCOCC1 | i
Cn1nnnc1Sc1ccc([N+](=O)[O-])cc1Cl | i
CCCOC(=O)c1cccc(N=C2NC(=O)/C(=C\c3cc(C(C)C)c(OC)cc3C)S2)c1 | i
Cc1nnsc1C(=O)N(C)c1ccccc1 | i
CCN1C(=O)S/C(=C/c2cccn2C)C1=O | i
CC(C)=NOC(=O)c1ccc(Br)cc1 | i
N#CC(C#N)=C/C=C(/Cl)c1ccccc1 | i
CCNC(=O)N1CCCC1C(=O)Nc1ccc(-c2nc3ccccc3o2)cc1 (stereo unspecified) | i
COc1ccc(NC(=O)CN2C(=O)S/C(=C/c3cccn3-c3ccc(C)c(C)c3)C2=O)cc1 | i
Fc1ccc(Oc2nc3ccccc3nc2Oc2ccc(F)cc2F)c(F)c1 | i
CCc1ccc(CNc2ccc(S(N)(=O)=O)cc2)cc1 | i
Cc1nnc(-c2cccc(NC(=O)C3CCN(Cc4ccon4)CC3)c2)s1 | i
Fc1ccc(-c2nnc3sc(CCc4ccccc4)nn23)cc1 | i
CC1=NN(c2ccc(S(N)(=O)=O)cc2)C(=O)C1=Nc1ccc(N(C)C)cc1 | 64.2
CCOC(=O)c1c(-c2ccc(C)c(C)c2)csc1NC(=O)CSc1nc2ccccc2c(=O)n1-c1ccccc1 | i
O=C1C(=O)N(c2ccccc2)N=C(c2ccccc2)C1C(=O)c1ccccc1 (stereo unspecified) | i
Cn1c(Cc2ccccc2)nnc1SCC(=O)Nc1ccc(Cl)cc1 | i
O=C1/C(=C/c2ccccc2OCc2ccccc2Cl)C(c2ccccc2)=NN1c1ccc([N+](=O)[O-])cc1 | i
CC1=NN(c2ccc(C)cc2C)C(=O)C1=Nc1ccc(N(C)C)cc1 | i
O=C(CSc1nc2ccccc2c(=O)[nH]1)c1ccc(O)c(O)c1 | 103
Nc1cc2nsnc2cc1Br | 96
COC(=O)c1ccc(NC(=O)CSc2nc(C)nc3sc4c(c23)CCC4)cc1 | i
SMILES | RBX1-CUL1 inh
O=C1CC(CC(=O)N2CCCC2c2nccs2)(c2cccc(F)c2)C(=O)N1Cc1cccnc1 (stereo unspecified) | i
Cc1ccccc1NC(=O)C(C)Oc1cc(Cl)c(Cl)cc1Cl (stereo unspecified) | i
Cc1ccc(N2CCn3c2nc2c3c(=O)n(C)c(=O)n2C)c(C)c1 | i
Nn1c(=S)[nH]nc(/C=C/c2ccco2)c1=O | 96
CC(C)CCNC(=O)/C=C/c1ccc(Cl)c(Cl)c1 | i
Cc1cc(C(=O)O)ccc1-n1c(C)ccc1C | 99.5
Cc1ccc(C(=O)O)cc1-n1c(C)ccc1C | 95.8
CCCc1[nH]nc2c1C(c1cccc(Cl)c1)C(C#N)C(=N)O2 (stereo unspecified) | i
C=CCOc1ccccc1CN1CCOc2ccc(CN3CCC(O)(c4cccnc4)CC3)cc2C1 | i
NCCNC(=O)c1c(NC(=O)c2ccccc2)sc2c1CCCC2 | 34
Cc1c(C)n2c3c(=O)n(C)c(=O)n(C)c3nc2n1-c1cccc(O)c1 | i
COc1cc(C=C2C(=O)NC(=O)NC2=O)cc(I)c1OC | i
CCOc1ccccc1/C=C1/SC(=O)N(CNc2cccc(C(F)(F)F)c2)C1=O | i
Cc1ccc(NC(=O)c2snnc2C)c(C)c1 | i
O=C1C(=Cc2ccc(O)c(Br)c2)C(=O)c2ccccc21 | i
CCOc1ccc(-c2[nH]nc3c2C2(C(=O)N(CC(=O)OC)c4ccccc42)C(C#N)C(=N)O3)cc1OC (stereo unspecified) | i
CCOC(=O)c1ccc(N=C2S/C(=C/c3cc(OC)c(OC)c(OC)c3)C(=O)N2CC)cc1 | i
COc1c(Cl)cc(Cl)cc1CC1=NC(=S)N(C)C1=O | i
Cc1ccc(N=C2S/C(=C\c3ccc(OCC(=O)O)cc3)C(=O)N2c2ccc(C)c(C)c2)cc1C | 89
O=S(=O)(Nc1ccc(-c2cn3cccnc3n2)cc1)c1cccc2ccccc12 | i
COC(=O)C1C(=N)OC2=C(C(=O)CC(C)(C)C2)C1c1ccccc1 (stereo unspecified) | i
Cc1cccc(-n2c(C)c(C)n3c4c(=O)n(C)c(=O)n(C)c4nc23)c1 | 26
COc1cnc2c(=O)n(C)c(=O)n(C)c2n1 | i
COc1ccccc1N1C(=O)c2ccc(S(=O)(=O)c3ccc(C(=O)O)cc3)cc2C1=O | i
CCOC(=O)c1nnn2c1nc(Cl)c1ccccc12 | 79
SMILES | RBX1-CUL1 inh
O=C(c1cccc(Cl)c1Cl)N1CCN(c2ccccc2F)CC1 | i
Cc1ccc(N=C2C(=O)N(C)c3cccc4c3C2c2ccccc2C4=O)cc1 (stereo unspecified) | i
CC(=O)N1CCc2cc(S(=O)(=O)NC(CC(C)C)C(=O)NCCc3cccc(C)c3)ccc21 (stereo unspecified) | 44
CCN1CCN(C(=O)CN(c2ccc(F)c(F)c2)S(C)(=O)=O)CC1 | i
COc1cc(/C=C2/C(=O)NN(c3ccc(C)c(C)c3)C2=O)cc(Br)c1OC(C)=O | 31
O=C(O)c1cc(NS(=O)(=O)c2ccc(Cl)cc2)cc(C(=O)O)c1 | i
CCOC(=O)c1cc2cc3c(cc2nc1CSc1ccc(C)cc1)OCO3 | i
CCOc1ccccc1CNc1ccc(O)cc1 | 46
CC(C)(C)C(=O)C1C(=O)C(=O)N(Cc2ccccc2)C1c1ccccc1Cl (stereo unspecified) | i
C=CCn1c(SCC(=O)Nc2cc(C)ccc2OC)nc2sc3c(c2c1=O)CCCC3 | i
COc1ccc(C2C(C#N)C(=N)SC(=N)C2C#N)cc1OC (stereo unspecified) | i
O=C1NC(=O)C(=Cc2cc(Br)c(I)o2)C(=O)N1 | 80
CCCCC(CC)C(=O)Nc1nnc(SC)s1 (stereo unspecified) | i
CCc1cccc(C)c1NC(=O)c1ccc(N(Cc2ccccc2Cl)S(C)(=O)=O)cc1 | i
CCCCc1nc2ccccc2c(N)c1CCC | i
Nc1cnc(Br)cc1Br | i
O=C(O)c1cccc(N=C2C(=O)c3ccccc3C(=O)C2N2CCOCC2)c1 (stereo unspecified) | 54
CCn1c(COc2ccc(Cl)cc2)nnc1SCC(=O)Nc1ccc([N+](=O)[O-])cc1C | i
O=C1c2ccc(Cl)cc2C(=O)N1c1cc(Cl)ccc1Br | i
O=C(Nc1ccccc1Cl)C1CCN(Cc2ccccc2)CC1 | i
C#CCOc1ccc(/C=C2/C(=O)N(c3ccc(C)cc3)N=C2C)cc1OCC | i
